Data: PubChem BioAssay AID1159580 (chemical genetic matrix, 2015)
Where “and” joins values, the source holds several entries; their conditions need not be identical. Identical values can stand only once. The whole screen tested about 5,500 compounds, of which about 2,000 (36%) were called active. Roughly 18% stayed inconclusive and do not appear here. Rule as the data show it: active = normalized growth mostly below about 0.91 (no sharp cut-off); inconclusive = no clear call, values can overlap the other calls; inactive = mostly above about 0.92. The list shows a part of the results.

Experiment: chemical genetic growth profiling, strain panel (AID 1159580);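 also: tested at 20 µM; growth read once vehicle control cultures reached saturation at 30 °C; 1 = growth at the plate median or of vehicle wells; lower values mean less growth of the strain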
Details: S. cerevisiae deletion strains, growth OD

Measured: normalized growth

NC(=O)c1ccc([N+](=O)[O-])cc1Cl
inactive: locus YAL013W, strain DEP1, hits give low values 0.983 | locus YAL021C, strain ccr4, hits give low values 0.97 | locus YAL026C, strain drs2, hits give low values 0.968 | locus YAL030W, strain snc1, hits give low values 0.997 | locus YBL061C, strain skt5, hits give low values 0.983 | locus YBR009C, strain hhf1, hits give low values 0.953 | locus YBR021W, strain FUR4, hits give low values 1.02 | locus YBR023C, strain chs3, hits give low values 0.985 | locus YBR171W, strain sec66, hits give low values 0.981 | locus YBR229C, strain ROT2, hits give low values 0.95 | locus YBR231C, strain swc5, hits give low values 1.01 | locus YBR279W, strain paf1, hits give low values 0.988 | locus YCL011C, strain gbp2, hits give low values 0.929 | locus YCL016C, strain dcc1, hits give low values 0.951 | locus YCL029C, strain bik1, hits give low values 0.977 | locus YCL069W, strain vba3, hits give low values 0.984 | locus YCR088W, strain abp1, hits give low values 0.994 | locus YDL005C, strain med2, hits give low values 0.985 | locus YDL035C, strain GPR1, hits give low values 0.98 | locus YDL040C, strain nat1, hits give low values 0.992 | locus YDL074C, strain BRE1, hits give low values 0.956 | locus YDL101C, strain DUN1, hits give low values 0.943 | locus YDL134C, strain PPH21, hits give low values 0.982 | locus YDL185W, strain tfp1, hits give low values 0.981 | locus YDL192W, strain arf1, hits give low values 0.982 | locus YDR001C, strain nth1, hits give low values 0.965 | locus YDR069C, strain doa4, hits give low values 0.971 | locus YDR101C, strain arx1, hits give low values 0.991 | locus YDR137W, strain rgp1, hits give low values 0.929 | locus YDR150W, strain NUM1, hits give low values 0.965 | locus YDR159W, strain sac3, hits give low values 0.931 | locus YDR162C, strain NBP2, hits give low values 0.945 | locus YDR195W, strain ref2 1.02 | locus YDR297W, strain sur2, hits give low values 0.978 | locus YDR318W, strain mcm21, hits give low values 0.995 | locus YDR334W, strain swr1, hits give low values 0.979 | locus YDR335W, strain msn5, hits give low values 0.981 | locus YDR388W, hits give low values 0.984 | locus YDR392W, strain spt3, hits give low values 0.942 | locus YDR502C, strain sam2, hits give low values 0.973 | locus YEL003W, strain gim4, hits give low values 1.01 | locus YEL037C, strain rad23, hits give low values 0.983 | locus YEL061C, strain CIN8 (second series), hits give low values 0.979 | locus YEL061C, strain CIN8, hits give low values 0.976 | locus YER015W, strain faa2, hits give low values 0.988 | locus YER016W, strain bim1, hits give low values 0.969 | locus YER110C, hits give low values 0.978 | locus YER111C, strain swi4, hits give low values 0.988 | locus YER155C, strain BEM2 (second series), hits give low values 1.05 | locus YER155C, strain BEM2, hits give low values 0.984 | locus YER167W, strain BCK2, hits give low values 0.978 | locus YFR010W, strain ubp6, hits give low values 0.975 | locus YGL078C, strain dbp3, hits give low values 0.965 | locus YGL086W, strain mad1, hits give low values 0.998 | locus YGL167C, strain pmr1, hits give low values 0.978 | locus YGL173C, strain kem1, hits give low values 0.99 | locus YGL227W, strain vid30, hits give low values 0.991 | locus YGL240W, strain doc1, hits give low values 0.995 | locus YGL248W, strain PDE1, hits give low values 0.973 | locus YGL253W, strain hxk2, hits give low values 0.971 | locus YGR078C, strain PAC10, hits give low values 0.979 | locus YGR135W, strain pre9, hits give low values 0.971 | locus YGR229C, strain SMI1, hits give low values 0.974 | locus YGR252W, strain gcn5, hits give low values 1 | locus YHR013C, strain ard1, hits give low values 0.936 | locus YHR027C, strain rpn1, hits give low values 0.968 | locus YHR030C, strain SLT2, hits give low values 0.985 and 0.977 | locus YHR079C, strain IRE1 (second series), hits give low values 0.977 | locus YHR079C, strain IRE1, hits give low values 0.974 | locus YHR094C, strain hxt1, hits give low values 0.989 | locus YHR129C, strain ARP1, hits give low values 0.997 | locus YHR142W, strain chs7, hits give low values 0.982 | locus YHR200W, strain rpn10, hits give low values 0.981 | locus YIL066C, strain RNR3, hits give low values 0.976 | locus YIL073C, strain SPO22, hits give low values 0.95 | locus YIL125W, strain kgd1, hits give low values 0.989 | locus YIR030C, strain dcg1, hits give low values 0.972 | locus YJL092W, strain hpr5, hits give low values 0.988 | locus YJL095W, strain BCK1 (second series), hits give low values 0.969 | locus YJL095W, strain BCK1, hits give low values 0.995 and 0.957 | locus YJL115W, strain asf1, hits give low values 0.986 | locus YJL129C, strain trk1, hits give low values 1.02 | locus YJL134W, strain LCB3, hits give low values 0.975 | locus YJL154C, strain vps35, hits give low values 0.98 | locus YJL164C, strain tpk1, hits give low values 0.933 | locus YJL166W, strain qcr8, hits give low values 1.01 | locus YJL168C, strain set2, hits give low values 0.982 | locus YJL187C, strain SWE1 (second series), hits give low values 0.972 | locus YJR043C, strain POL32, hits give low values 0.993 | locus YJR066W, strain TOR1, hits give low values 0.944 | locus YJR075W, strain HOC1, hits give low values 0.969
